Activity calls are given as the source filed them.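 Rule for the calls: active = inhibition above 50%; inactive = the rest.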
Assay: HepG2 cytotoxicity, primary screen, cytotoxicity control for P. falciparum antimalarial project, cell-based, ATP luminescence (AID 2303);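 note: 0% = DMSO wells and 100% = digitonin-killed cells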
Details: HepG2 viability, 24-48 h, at 10 µM, stronger effect = higher value

SMILES	inhibition
COc1cccc2c(NCc3ccccc3)nc(NCCCN3CCCCC3C)nc12 (centres undefined)	20% (inactive)
COc1cc(C=CC(=O)N2CCC(CCN3CCC(c4c[nH]c5ccccc45)CC3)CC2)cc(OC)c1	39% (inactive)
Cc1cc(Cl)ccc1OC(C)C(=O)N1CCc2ccccc21 (centres undefined)	8% (inactive)
Cc1nc(-c2cccc(Nc3nccc(NCC(O)c4ccccc4)n3)c2)cs1 (centres undefined)	43% (inactive)
CC(C)(C)c1ccc(S(=O)(=O)Nc2ccccc2Cn2nc(N3CCNCC3)ccc2=O)cc1	-5% (inactive)
CCn1ccc2c(N3CCCS3(=O)=O)cc(C(=O)N[C@@H](Cc3ccccc3)[C@H](O)CNC(C)(C)CCCC(C)C)cc21	8% (inactive)
O=C(CC(=O)C(F)(F)F)c1ccccc1[N+](=O)[O-]	65% (active)
CCOc1ccc(Br)cc1/C=C/C(=O)Nc1ccc2c(c1)CN(C)CCC2	18% (inactive)
COc1ccc2nccc(NN=Cc3ccccc3)c2c1	-2% (inactive)
CN(C(=O)/C=C/c1cc(C(F)(F)F)ccc1F)C1CCN(CCCCCNC(=O)/C=C/c2ccc(Cl)c(Cl)c2)CC1	71% (active)
Nc1cnc(C#Cc2cc3ncnc(N(CCN4CCOCC4)c4ccc(OCc5cccc(F)c5)c(Cl)c4)c3s2)cn1	-8% (inactive)
Cc1nnsc1C(=O)Nc1ccc(-c2cccc(-c3nc4c(C)cccc4[nH]3)c2)cc1	23% (inactive)
O=[N+]([O-])c1ccc(C(O)CNCCc2ccccc2)cc1OCc1ccccc1 (centres undefined)	-6% (inactive)
COc1cc2ccccc2c(OC)c1CCNCCCCNCCc1c(OC)cc2ccccc2c1OC	100% (active)

— PubChem BioAssay
